# Bioassay records from PubChem BioAssay.
# Shown are actives, neighbours in structure and some others; about 3% of the full set was active somewhere.
# Sm TGR inh = inhibitors of Schistosoma mansoni thioredoxin glutathione reductase. actives 3% (n = 360,000). purified TGR, DTNB reduction, TNB absorbance 405 nm. Potency, µM (series often up to 114 µM), for inactives: at the top dose activity change, negative = inhibition, most hits filed as inhibitors. Q962Y6; also: nearly all actives have a fitted effect of over 60% in size
#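 First, TGR (20 nM dispensed) and NADPH were mixed with compound. Second, a 15 min room-temperature incubation followed. Third, further NADPH and then DTNB were added to start the reaction. Finally, TNB absorbance was monitored kinetically.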
# LmPK inhibitor = LmPK (Leishmania mexicana) enzyme inhibition. Q27686. purified LmPK, Kinase-Glo ATP luminescence, 1 h. Potency, µM (highest dose often 57.5 µM), inactives show top-dose activity change, negative = inhibition, most hits filed as inhibitors. actives 0.37% (n = 290,000)
# Target sequence (Q27686 whole entry, looked up): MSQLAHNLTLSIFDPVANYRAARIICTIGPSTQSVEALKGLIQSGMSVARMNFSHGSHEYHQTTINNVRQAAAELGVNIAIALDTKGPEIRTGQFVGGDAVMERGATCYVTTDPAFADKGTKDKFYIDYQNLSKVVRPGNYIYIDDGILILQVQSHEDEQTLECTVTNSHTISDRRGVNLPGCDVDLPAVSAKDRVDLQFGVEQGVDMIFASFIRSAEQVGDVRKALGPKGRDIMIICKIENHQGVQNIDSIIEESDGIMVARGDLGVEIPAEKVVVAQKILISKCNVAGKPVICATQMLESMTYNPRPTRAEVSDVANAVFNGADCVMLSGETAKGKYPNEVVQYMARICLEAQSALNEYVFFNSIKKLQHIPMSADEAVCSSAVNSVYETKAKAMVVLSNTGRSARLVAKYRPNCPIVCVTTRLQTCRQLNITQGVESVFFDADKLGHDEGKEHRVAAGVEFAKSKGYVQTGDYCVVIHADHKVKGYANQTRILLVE
#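 qHTS format; LmPK 0.1 nM; substrates PEP 0.5 mM and ADP 0.1 mM. One-hour room-temperature incubation, then coupled luciferase luminescence; 0.5 nM enzyme wells mark activation.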
# RE007 growth inh = less growth of the S. pombe RE007 Vpr strain. S. pombe RE007 Vpr strain, BacTiter-Glo ATP luminescence, 24 h. Potency, µM (top dose mostly 92.2 µM), for the others: top-dose activity change, negative = less growth, usual class: inhibitors. actives 0.21% (n = 360,000). AID 651644; active = well fitted falling curve with a large enough effect; inconclusive = small, poorly fitted or top-dose-only effect; inactive = no such curve, though single readings can be large or run the other way; also: nearly all actives have a fitted effect of over 50% in size
#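 Fission yeast RE007 carrying one integrated HIV-1 vpr copy, seeded at OD 0.01 in PMG+AL medium with 23 nL pinned compound. Grown 24 h at 30 degrees; viability read by BacTiter-Glo luminescence after 5 min.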
# Tb PYK inh = T. brucei pyruvate kinase inhibition; Q57TT1; TbPYK enzyme, Kinase-Glo Plus ATP luminescence, 45 min; Potency, µM (titrated, usually from 76.8 µM), without a hit: at the highest dose activity, negative = inhibition, actives largely listed as inhibitors; actives 0.12% (n = 410,000); also: nearly all actives have a fitted effect of over 50% in size
#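 Luminescence from Kinase-Glo Plus, added after a 45-minute room-temperature reaction, served as the end-point read-out. The enzyme and substrate were preincubated with compound before ADP (130 uM final) initiated turnover. Concentration-effect curves came from normalized qHTS data.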
# Active calls of the source: *; ? = inconclusive; . = no result given; [ ] = dose if it differs, or a comment. Unless noted, calls follow the shape of the dose curve; as a rule, active = well fitted curve in the direction sought with a large enough effect; inconclusive = small, poorly fitted or top-dose-only effect, or another doubt; inactive = no such curve, though single readings can be large; an effect the other way counts as inactive or inconclusive. % is scaled to controls: 0 for no effect and ±100 for the full control effect; potency is read from the fitted curve at half-maximal effect.
SMILES,Sm TGR inh,LmPK inhibitor,RE007 growth inh,Tb PYK inh
CN[C@H](CC(C)C)C(=O)N[C@H]1C(=O)N[C@@H](CC(N)=O)C(=O)N[C@H]2C(=O)N[C@H]3C(=O)N[C@H](C(=O)N[C@H](C(=O)O)c4cc(O)cc(O)c4-c4cc3ccc4O)[C@H](O)c3ccc(c(Cl)c3)Oc3cc2cc(c3O[C@@H]2OC(CO)[C@@H](O)[C@H](O)[C@H]2O[C@H]2C[C@](C)(N)[C@H](O)[C@H](C)O2)Oc2ccc(cc2Cl)[C@H]1O (stereo partly drawn),.,.,.,2.0%
O=S(=O)(O)OCC1OC(OC2(COS(=O)(=O)O)OC(COS(=O)(=O)O)C(OS(=O)(=O)O)C2OS(=O)(=O)O)C(OS(=O)(=O)O)C(OS(=O)(=O)O)C1OS(=O)(=O)O (stereo not drawn),.,.,.,0.0%
O=c1c2sc3ccccc3c2n(Cc2ccc(F)cc2)c(=O)n1Cc1ccccc1,-7.8%,.,.,5.8%
CCC(O)c1nc2ccccc2n1CCOc1cc(C)cc(C)c1 (stereo not drawn),-0.9%,.,.,6.4%
C/C(=C\c1cccc(Br)c1)C(=O)c1c(C)cc(C)[nH]c1=O,7.7%,-1.2%,4.9%,0.4%
O=C(/C=C/c1ccco1)Nc1ccccc1C(=O)Nc1cccc(C(=O)O)c1,25.1µM*,7.6%,-9.1%,-17.0%
O=c1c2c([N+](=O)[O-])cc([N+](=O)[O-])cc2sn1Cc1ccccc1,0.0%,-6.0%,-38.3%,1.58µM*
Cc1ccc(C)c(NC(=O)C2C3C=CC(O3)C2C(=O)O)c1 (stereo not drawn),44.7µM*,3.5%,-3.0%,-14.8%
Cc1ccccc1NC(=O)COC(=O)c1ccc(S(C)(=O)=O)c([N+](=O)[O-])c1,1.41µM*,-2.4%,-3.8%,-5.6%
Cc1nn2c(N3CCN(CCO)CC3)c3c(nc2c1-c1ccccc1)CCCC3,13.3%,1.9%,-21.4%,-2.4%
Cn1c(=O)oc2cc(S(=O)(=O)NC(Cc3ccccc3)C(=O)Nc3ccc(F)cc3)ccc21 (stereo not drawn),0.9%,.,.,0.8%
O=C1C2=C(CCCC2)C(=O)N1c1cccc(OCCBr)c1,44.7µM*,0.9%,?,5.8%
COc1ccc(CCC(=O)Nc2cc(Cl)ccc2N2CCN(C)CC2)cc1,-2.1%,7.8%,7.1%,8.2%
O=C1COc2cc(S(=O)(=O)NCc3ccco3)c(Cl)cc2N1,15.8µM*,.,.,5.1%
COc1ccccc1CN=c1c([N+](=O)[O-])nn(-c2ccc3c(c2)OCCO3)n1O,39.8µM*,2.1%,10.9%,-2.4%
Cc1ccccc1N1C(=O)C(Cl)=C(N2CCOCC2)C1=O,-6.2%,-2.6%,7.6%,3.9%
CC(C)n1c(=NC(=O)c2ccco2)c(C#N)cc2c(=O)n3ccccc3cc21,44.7µM*,-1.7%,-3.8%,-8.3%
Cc1[nH]c2ccccc2c1SCC(=O)N1CCC(C)CC1,16.8%,10.4%[11.5 µM],-3.0%,-0.9%
COc1ccccc1NS(=O)(=O)c1cc2c(cc1Cl)NC(=O)CO2,1.6%,.,.,0.2%
Cn1c(=O)c2cc(S(=O)(=O)NC(Cc3ccccc3)C(=O)NCc3ccco3)ccc2n(C)c1=O (stereo not drawn),39.8µM*,6.2%,-1.1%,-5.7%
O=C(Nc1cccs1)N1CCN(c2ncccn2)CC1,17.8µM*,-2.3%,0.6%,7.6%
O=C(/C=C/c1ccc(Br)o1)NC(c1ccccc1)c1ccccc1,44.7µM*,-0.9%,13.6%,-21.7%
CC(=O)N1c2ccccc2C(=O)C1N1CCN(c2cc(Cl)ccc2C)CC1 (stereo not drawn),?,.,.,-2.1%[15.4 µM]
COC(=O)c1sccc1NC(=O)C1C2C=CC(O2)C1C(=O)O (stereo not drawn),-7.6%,5.6%,7.7%,-9.2%
CC1CCCC(C)N1C(=O)COC(=O)/C=C/c1ccc(Br)o1 (stereo not drawn),.,.,-13.5%,-20.2%
SMILES,Sm TGR inh,LmPK inhibitor,RE007 growth inh,Tb PYK inh
O=C(COC(=O)c1ccc(F)c(S(=O)(=O)N2CCOCC2)c1)Nc1ccc(Cl)cn1,.,.,-8.8%,-7.7%
O=Cc1ccc(Sc2nnc(-c3ccccc3)o2)c([N+](=O)[O-])c1,11.2µM*,5.8%,?,-0.4%
COc1ccc2nc(Nc3sc4c(c3C(N)=O)CCCC4)sc2c1,12.6µM*,-26.9%,?,2.82µM*
CCCCC1=CC2=CC(=O)C(C)(OC(=O)c3cnc4ccccc4n3)C(=O)C2=CO1 (stereo not drawn),35.5µM*,-1.2%,.,.
COC(=O)[C@@]1(Cc2ccc(F)cc2)[C@H]2c3cc(C(=O)N(C)C)n(Cc4ccsc4Br)c3C[C@H]2CN1C(=O)c1ccccc1,.,.,5.7%,-7.4%
O=[N+]([O-])C(=C1Nc2ccccc2N1)/C(Cl)=C(/Cl)Br,6.31µM*,-3.0%,24.7%,-17.2%
Cc1cccc(NC(=O)C2C3C=CC(O3)C2C(=O)O)c1C (stereo not drawn),44.7µM*,-0.3%,-21.3%,6.0%
COc1cc(OC)cc(-c2cc3ncccc3cn2)c1,-20.5%,.,-23.1%,-12.8%
Oc1ccc(-c2n[nH]c(=S)n2-c2ccc3c(c2)OCCO3)cc1,-7.1%,?,18.2%,4.47µM*
CCOc1ccc(C(C)=O)cc1CSc1nnc(-c2cccs2)n1CC1CCCO1 (stereo not drawn),20µM*,1.7%,4.9%,0.4%
COc1ccc(NC(=O)CSc2ccc(-c3ccco3)nn2)cc1OC,44.7µM*,5.3%,-15.5%,-5.2%
Cc1ccc(-n2c(=O)c3c(cnn3C)n(CC(=O)Nc3cc(C)ccc3C)c2=O)cc1,10.8%,.,.,-0.4%
Cn1cccc1C(=O)N1CCC2(CC1)CCN(c1ccccn1)CC2,.,.,.,6.6%
Cc1nc2ccccc2n1/N=C/c1ccc([N+](=O)[O-])o1,.,.,?,-0.3%
CC1=C(C#N)C(=O)NC(=O)/C1=C\c1ccc(-c2cc(C)c(C)cc2[N+](=O)[O-])o1,3.55µM*,1.4%,?,-25.8%
CN(C)S(=O)(=O)c1cccc2c1C(=O)c1ccccc1C2=O,25.1µM*,-1.8%,-8.6%,0.8%
COCCn1c(-c2ccco2)csc1=Nc1cccnc1,?,-1.5%,-11.2%,-3.0%
COc1cccc(NC(=O)CSc2ccc(-c3ccco3)nn2)c1,39.8µM*,8.0%,-24.0%,-19.3%
COc1ccc2oc(C(=O)N3CCN(C(=O)c4ccco4)CC3)c(C)c2c1,50.1µM*,.,-7.5%,-12.9%
COc1cc(OC)c(NC(=O)c2sc3nc4n(c(=O)c3c2C)CCCC4)cc1Cl,50.1µM*,.,.,-0.6%
Cn1c(CNC(=O)CSc2nc(-c3ccccc3F)nc3cc(=O)[nH]n23)nc2ccccc21,?,.,.,-8.0%
O=C(COc1ccc(Cl)cc1Cl)Nc1ccccn1,3.5%,5.01µM*,?,?
CCCCCCN(C(=O)CCl)c1ccccc1,2.51µM*,7.5%,8.9%,4.6%
CC1=NN(c2ccccc2)C(=O)/C1=C\C=C\c1ccccc1,0.1%,-1.5%,6.0%,0.4%
CC(C)Cn1c(-c2ccco2)csc1=Nc1cccnc1,56.2µM*,4.5%,-0.3%,-7.1%
COc1ccc(-c2noc(CN(C)Cc3ccccc3)n2)cc1,8.5%,0.4%,-5.9%,-2.9%
CCN(CC)CCOc1ccc(Nc2ncc3cc(-c4c(Cl)cccc4Cl)c(=O)n(C)c3n2)cc1,.,.,.,4.1%
